Reference: PubChem BioAssay (NCATS)
“And” between values parts separate entries of the source, which are not always exact repeats. Identical values can stand only once. Records with an inconclusive call do not appear. The source made the active and inactive calls. Unless noted, calls come from the whole dose curve; as a rule, active = well fitted curve in the direction sought with a large enough effect; inconclusive = small, poorly fitted or top-dose-only effect, or another doubt; inactive = no such curve, though single readings can be large; an effect the other way counts as inactive or inconclusive.

Key:
[1] = biological target: Lysosomal acid glucosylceramidase (Homo sapiens) (UniProt P04062); test: Glucocerebrosidase-p2 (AID 348; in the data active = potency below about 10 µM; note: potency is the fitted concentration of half-maximal effect); details: purified GBA, blue fluorogenic substrate, 40 min
Method in brief: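 Compounds titrated from 0.6 nM upwards against 0.2 nM enzyme in pH 5.9 citric acid/KH2PO4, taurocholate, tween-20; blue fluorogenic substrate 80 uM, 40 min room temperature, stopped and read Ex 365/Em 440 for AC50.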

[2] = biological target: Cytochrome P450 1A2 (Homo sapiens) (UniProt P05177); test: p450-cyp1a2 (AID 410; calls by dose curve; note: potency is the fitted concentration of half-maximal effect;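 for activity change, negative = inhibition: -100% = full effect of reference inhibitor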); details: recombinant CYP1A2, luciferin-ME demethylation, luminescence; series mostly up to 57 µM
Method in brief: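 Inhibition was calculated relative to 57 uM furafylline (full inhibition). The reaction used human CYP1A2 at 20nM with Luciferin-ME at its Km, 100uM, driven by an NADPH-regenerating system for 60 min at room temperature.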

[3] = NFAT Signaling Pathway (AID 444; active = well fitted curve in either direction with a large enough effect, not every such curve was filed as active;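 note: carbachol stimulus at about its EC50 of 1 µM final; % is set by controls: 0 for no effect and ±100 for the full control effect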); details: Jurkat NFAT-bla M1, carbachol, beta-lactamase ratio, 5 h; at 7.69 µM (top of the series) unless noted
Method in brief: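 Jurkat cells with NFAT-driven β-lactamase reporter and co-expressed M1 receptor, stimulated with carbachol (final 1 uM, ~EC50), compound titration, 5 h at 37 °C. CCF4 loaded 1 h at RT; 460/530 nm ratio gave %activity and AC50.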

[4] = Stat Signaling Pathway (AID 446; active = well fitted curve in either direction with a large enough effect, not every such curve was filed as active;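 note: ME-180 cervical cancer cells given 40 pM IL-6 alongside compound; SIE-controlled beta-lactamase reporter measured as 460/530 nm FRET emission ratio; % is set by controls: 0 for no effect and ±100 for the full control effect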); details: ME-180 SIE beta-lactamase reporter, IL-6 stimulated, 5 h; at 7.69 µM (top of the series) unless noted
Method in brief: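 ME-180 cells carrying a SIE-driven beta-lactamase reporter are stimulated with 40 pM IL-6 for 5 h at 37C in the presence of compound. The 460/530 nm FRET substrate ratio is read after 2.5 h at RT. Data are normalised to 300 pM IL-6 and to 125 nM JAK inhibitor controls.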

[5] = biological target: Glucocorticoid receptor (Homo sapiens) (UniProt P04150); test: GR-EFC Redistribution (AID 451; calls by dose curve; note: potency is the fitted concentration of half-maximal effect); details: CHO-K1 GR-EFC translocation, beta-gal luminescence, 2 h
Method in brief: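 CHO-K1 cells expressing nuclear EA and GR-ED fragments of b-gal; compounds titrated up to 46 uM final, 2 h at 37 C. GR nuclear translocation read as complemented b-gal luminescence after 1 h RT detection.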

[6] = biological target: Mitogen-activated protein kinase 10 (Mus musculus) (UniProt Q61831); test: JNK3 AlphaScreen Assay (AID 530; active = well fitted curve in either direction with a large enough effect, not every such curve was filed as active;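 note: kinase came from lysate of stimulated human HepG2 cells; signal reports phosphorylation of biotinylated GST-cJun 1-79 at Ser73 with 10 µM ATP; % is set by controls: 0 for no effect and ±100 for the full control effect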); details: JNK3 lysate, c-Jun phosphorylation; series mostly up to 57.1 µM
Method in brief: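 qHTS format: compounds tested as titrations against IL-1beta/TNF-alpha-activated HepG2 lysate JNK3 with biotin-GST-cJun substrate and 10 uM ATP at room temperature. Loss of anti-phospho-cJun AlphaScreen signal indicates inhibition.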

[7] = biological target: 3',5'-cyclic-AMP phosphodiesterase 4B (Homo sapiens) (UniProt Q07343); test: qHTS Assay for Inhibitors of PDE-IV (AID 607; active = well fitted activation curve with a large enough effect in the main read-out, with a control signal flat, not every such curve was filed as active; note: % of control where 0% means no effect); details: HEK293 ACTOne CNG channel cells, membrane potential fluorescence; series mostly up to 22.9 µM
Method in brief: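 HEK293 ACTOne cells with CNG channel (1000/well), endogenous PDE4; membrane potential dye, compounds up to 22.9 uM final. Fluorescence Ex 535/Em 590; RO 20-1724 (100 uM final) as reference.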

[8] = biological target: Cytochrome P450 3A4 (Homo sapiens) (UniProt P08684); test: qHTS Assay for Inhibitors and Substrates of Cytochrome P450 3A4 (AID 884); details: recombinant CYP3A4, Luciferin-PPXE luminescence; series mostly up to 57.1 µM; note: nearly all actives have a fitted effect of over 50% in size; note: potency is the fitted concentration of half-maximal effect
Method in brief: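 20 nM human CYP3A4 with 25 uM Luciferin-PPXE (at KM) in 200 mM KPO4, preincubated 10 min with compound; NADPH regeneration started a 60 min RT reaction. Luciferin detected by luminescence, normalized to 57 uM ketoconazole as full inhibition.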

[9] = biological target: Cytochrome P450 3A4 (Homo sapiens) (UniProt P08684); test: qHTS Assay for Activators of Cytochrome P450 3A4 (AID 885); details: recombinant CYP3A4, Luciferin-PPXE luminescence, 60 min; series mostly up to 57.1 µM; note: nearly all actives have a fitted effect of over 65% in size; note: potency is the fitted concentration of half-maximal effect
Method in brief: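 Human CYP3A4 (20 nM) with Luciferin-PPXE at 25 uM (its KM) in 200 mM KPO4; 10 min compound preincubation, then NADPH regeneration and 60 min reaction at RT. Luciferin read by luminescence; normalized to 57 uM ketoconazole full inhibition.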

[10] = qHTS Assay for Lipid Storage Modulators (AID 1519; calls by dose curve); details: Drosophila S3 cells, BODIPY lipid droplet/cell ratio, laser cytometry, cells loaded with oleic acid; for activity change, negative = inhibition: at 57.5 µM (top of the series)
Method in brief: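 Cells seeded at 5,000 per well were treated with compounds over a concentration series and loaded with oleic acid (400 uM, as added). Lipid droplet fluorescence (488 nm excitation, 500-530 nm channel) was read by laser-scanning cytometry and normalized to 20 uM Triacsin C.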

[11] = biological target: Dual specificity protein kinase CLK4 (Homo sapiens) (UniProt Q9HAZ1); test: qHTS Assay for Inhibitors of CDC-like Kinase 4 (Kinase-Glo Assay) (AID 1770); details: recombinant Clk4, Kinase-Glo ATP depletion luminescence; series mostly up to 66.7 µM; note: potency is the fitted concentration of half-maximal effect; nearly all actives have a fitted effect of over 65% in size
Method in brief: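 Inhibition was judged from remaining ATP, measured by Ultra-Glo luciferase bioluminescence after Clk4 (25 nM) had acted on RS peptide at 1 uM ATP for 4.5 hours, room temperature.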

[12] = biological target: Dual specificity protein kinase CLK4 (Homo sapiens) (UniProt Q9HAZ1); test: qHTS Assay for Inhibitors of CDC-like Kinase 4 (ADP-Glo Assay) (AID 1771); details: recombinant CLK4, ADP-Glo luminescence; series mostly up to 80 µM; note: potency is the fitted concentration of half-maximal effect; nearly all actives have a fitted effect of over 70% in size
Method in brief: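 Kinase reaction: Clk4 at 25 nM, RS repeat peptide substrate at 100 uM, ATP at 1 uM, 1 hr, room temperature. Product ADP detected as luciferase signal via ADP-Glo.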

[13] = biological target: Dual specificity protein kinase CLK4 (Homo sapiens) (UniProt Q9HAZ1); test: qHTS Assay for Inhibitors of CDC-like Kinase 4 (ADP-FP Assay) (AID 1795); details: Transcreener ADP fluorescence polarization; series mostly up to 50 µM; note: potency is the fitted concentration of half-maximal effect; nearly all actives have a fitted effect of over 60% in size
Method in brief: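 Inhibition of ADP formation by 6.25 nM Clk4 is measured using 1 uM ATP and 100 uM RS repeat peptide over one hour. Produced ADP displaces a fluorescent tracer from antibody, lowering polarization.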

[14] = biological target: Ubiquitin carboxyl-terminal hydrolase 1 (Homo sapiens) (UniProt O94782); test: Inhibitors of USP1/UAF1: Pilot qHTS (AID 504865); details: purified USP1/UAF1, Ub-rhodamine cleavage fluorescence; series mostly up to 54.9 µM; note: nearly all actives have a fitted effect of over 35% in size; note: potency is the fitted concentration of half-maximal effect
Method in brief: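 Kinetic fluorescence assay: 1nM USP1/UAF1, 15 min compound preincubation, then 150nM Ub-Rho; 480/540 nm.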

[15] = biological target: Rap guanine nucleotide exchange factor 3 (Homo sapiens) (UniProt O95398); test: Confirmatory qHTS for agonist of cAMP-regulated guanine nucleotide exchange factor 3 (EPAC1) (AID 1645881); details: EPAC1 Rap1B BODIPY-GDP exchange fluorescence; series mostly up to 154 µM;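 note: EPAC1 catalysed release of BODIPY-GDP from Rap1B seen as fluorescence loss; 100% = effect of cAMP agonist control; nearly all actives have a fitted effect of over 75% in size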
[16] = Primary qHTS for small molecule stabilizers of the endoplasmic reticulum resident proteome: Secreted ER Calcium Modulated Protein (SERCaMP) assay (AID 1508630); details: SH-SY5Y GLuc-SERCaMP (Gaussia luciferase released on ER calcium loss) secretion, thapsigargin, luminescence; series mostly up to 38.4 µM; note: % is set by controls: 0 for no effect and ±100 for the full control effect
Method in brief: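 GLuc-SERCaMP-expressing SH-SY5Y cells, pretreated 16 h with compound, are challenged with thapsigargin to empty ER calcium stores; after 4 h, coelenterazine is added directly to the medium and luminescence is imaged.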

[17] = AP1 Signaling Pathway (AID 357; active = well fitted curve in either direction with a large enough effect, not every such curve was filed as active); details: ME-180 (cervical carcinoma) AP-1-bla reporter, EGF-induced, beta-lactamase ratio, 5 h; at 7.69 µM (top of the series) unless noted
Method in brief: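 Titration-series screen for positive or negative modulators of EC50 EGF-induced signaling in ME-180 cells carrying an AP-1-driven beta-lactamase reporter. After 5 hours at 37 degrees Celsius, CCF4 460nm/530nm emission ratio gave %Activity; AC50 values derived.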

[18] = biological target: Glucocorticoid receptor (Homo sapiens) (UniProt P04150); test: GR-GFP Redistribution (AID 450;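 active = compounds whose dose series gives a full or clear partial fitted curve of increased nuclear translocation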; note: potency is the fitted concentration of half-maximal effect); details: U2OS GR-GFP nuclear translocation, laser cytometry, 2 h
[19] = Confirmation and Secondary Assay for Modulators of Hemoglobin Beta Chain Splicing at IVS2 654 locus (AID 910); details: HeLa EGFP-654 splicing reporter, GFP fluorescence, 48 h; series mostly up to 38.3 µM;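 note: HeLa cells stably carrying EGFP split by mutant beta-globin IVS2-654 intron; % of control where 0% means no effect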
Method in brief: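 HeLa cells stably expressing EGFP interrupted by β-globin IVS2-654 intron, seeded overnight in Opti-MEM/2% FCS, then treated 2 days at 37 °C. Restored splicing read as total peak GFP intensity per well by laser scanning cytometry (488 nm excitation, 500–520 nm emission); 500 nM antisense PNA as control.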

[20] = Confirmation and Secondary Assay for Modulators of Hemoglobin Beta Chain Splicing at IVS2 705 locus (AID 930); details: HeLa EGFP-705 splicing reporter, GFP fluorescence, 48 h; series mostly up to 38.3 µM;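 note: HeLa cells stably expressing the EGFP-705 splicing reporter; GFP fluorescence per well restored by corrected splicing of the IVS2-705 intron in EGFP; % of control where 0% means no effect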
Method in brief: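 Per-well GFP, captured at 1 x 8 µm resolution with 488 nm excitation, served as the read-out for HeLa EGFP-705 cells incubated 2 days with test compound versus DMSO.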

[21] = measured here: cell count channel max response
[22] = measured here: lipid channel max response

Dual specificity protein kinase CLK4 (Homo sapiens), sequence (Q9HAZ1 whole entry, looked up): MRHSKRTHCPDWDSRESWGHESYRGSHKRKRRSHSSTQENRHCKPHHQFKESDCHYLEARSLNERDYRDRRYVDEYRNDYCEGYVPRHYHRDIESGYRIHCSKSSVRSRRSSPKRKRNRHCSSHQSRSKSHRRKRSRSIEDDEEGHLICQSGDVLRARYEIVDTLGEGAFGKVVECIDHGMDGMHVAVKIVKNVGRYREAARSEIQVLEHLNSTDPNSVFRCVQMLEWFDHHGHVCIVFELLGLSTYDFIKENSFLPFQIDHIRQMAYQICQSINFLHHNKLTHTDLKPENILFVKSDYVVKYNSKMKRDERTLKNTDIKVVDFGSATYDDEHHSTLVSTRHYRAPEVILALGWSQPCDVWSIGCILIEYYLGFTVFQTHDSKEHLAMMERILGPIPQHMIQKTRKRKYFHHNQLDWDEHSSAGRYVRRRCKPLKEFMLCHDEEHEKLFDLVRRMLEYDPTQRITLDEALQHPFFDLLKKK
Ubiquitin carboxyl-terminal hydrolase 1 (Homo sapiens), sequence (O94782 whole entry, looked up): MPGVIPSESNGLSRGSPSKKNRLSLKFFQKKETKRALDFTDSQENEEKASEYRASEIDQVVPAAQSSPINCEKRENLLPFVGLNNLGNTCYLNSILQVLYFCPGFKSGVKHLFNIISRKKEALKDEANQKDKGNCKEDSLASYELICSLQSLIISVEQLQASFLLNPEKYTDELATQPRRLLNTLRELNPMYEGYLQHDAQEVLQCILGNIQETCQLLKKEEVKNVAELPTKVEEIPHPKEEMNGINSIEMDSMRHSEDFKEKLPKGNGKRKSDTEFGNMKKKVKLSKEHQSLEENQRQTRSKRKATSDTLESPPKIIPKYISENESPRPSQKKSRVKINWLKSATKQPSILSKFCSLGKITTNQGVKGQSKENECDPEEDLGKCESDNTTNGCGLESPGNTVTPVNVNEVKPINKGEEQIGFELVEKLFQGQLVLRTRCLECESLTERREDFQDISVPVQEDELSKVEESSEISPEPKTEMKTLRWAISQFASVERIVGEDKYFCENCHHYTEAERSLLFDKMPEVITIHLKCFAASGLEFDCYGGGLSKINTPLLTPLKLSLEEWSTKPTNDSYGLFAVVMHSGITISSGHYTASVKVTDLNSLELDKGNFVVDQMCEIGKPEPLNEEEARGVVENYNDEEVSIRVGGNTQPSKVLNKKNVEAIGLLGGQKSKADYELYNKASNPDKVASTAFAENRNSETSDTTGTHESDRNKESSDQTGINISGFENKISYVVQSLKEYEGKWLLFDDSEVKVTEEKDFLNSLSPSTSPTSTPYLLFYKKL
Cytochrome P450 3A4 (Homo sapiens), sequence (P08684 whole entry, looked up): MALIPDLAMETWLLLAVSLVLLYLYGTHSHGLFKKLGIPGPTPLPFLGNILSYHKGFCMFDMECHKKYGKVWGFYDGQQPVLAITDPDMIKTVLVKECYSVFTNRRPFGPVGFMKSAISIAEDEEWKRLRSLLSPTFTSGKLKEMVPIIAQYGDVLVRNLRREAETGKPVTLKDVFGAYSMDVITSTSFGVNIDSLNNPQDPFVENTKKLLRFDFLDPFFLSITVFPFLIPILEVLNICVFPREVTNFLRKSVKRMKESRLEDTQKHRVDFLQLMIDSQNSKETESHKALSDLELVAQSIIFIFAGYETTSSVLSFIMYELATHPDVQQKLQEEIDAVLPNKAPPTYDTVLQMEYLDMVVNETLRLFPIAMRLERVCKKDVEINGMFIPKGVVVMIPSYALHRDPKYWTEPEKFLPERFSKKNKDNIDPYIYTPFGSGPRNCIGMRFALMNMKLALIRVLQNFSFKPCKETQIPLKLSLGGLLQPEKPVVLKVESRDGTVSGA
3',5'-cyclic-AMP phosphodiesterase 4B (Homo sapiens), sequence (Q07343 whole entry, looked up): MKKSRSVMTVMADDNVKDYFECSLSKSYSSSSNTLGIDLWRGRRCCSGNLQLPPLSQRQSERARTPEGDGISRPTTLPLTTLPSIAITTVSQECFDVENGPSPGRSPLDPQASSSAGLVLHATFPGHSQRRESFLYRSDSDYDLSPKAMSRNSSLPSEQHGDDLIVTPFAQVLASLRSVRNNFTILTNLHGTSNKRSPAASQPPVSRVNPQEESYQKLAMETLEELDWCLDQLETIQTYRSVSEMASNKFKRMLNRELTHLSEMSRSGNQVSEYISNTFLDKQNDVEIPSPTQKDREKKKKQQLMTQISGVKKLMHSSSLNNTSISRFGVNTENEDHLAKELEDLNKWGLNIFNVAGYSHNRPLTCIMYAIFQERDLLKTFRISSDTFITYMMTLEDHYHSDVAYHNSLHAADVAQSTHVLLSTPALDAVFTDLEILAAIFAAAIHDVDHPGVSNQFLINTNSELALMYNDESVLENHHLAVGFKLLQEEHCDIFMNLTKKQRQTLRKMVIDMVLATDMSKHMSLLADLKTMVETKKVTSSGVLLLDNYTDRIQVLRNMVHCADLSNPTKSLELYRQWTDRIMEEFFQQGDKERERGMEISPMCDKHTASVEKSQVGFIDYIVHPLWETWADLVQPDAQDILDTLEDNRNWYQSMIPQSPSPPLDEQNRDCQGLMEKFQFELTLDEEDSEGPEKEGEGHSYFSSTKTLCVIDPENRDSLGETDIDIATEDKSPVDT
Glucocorticoid receptor (Homo sapiens), sequence (P04150 whole entry, looked up, the tested form may be a part): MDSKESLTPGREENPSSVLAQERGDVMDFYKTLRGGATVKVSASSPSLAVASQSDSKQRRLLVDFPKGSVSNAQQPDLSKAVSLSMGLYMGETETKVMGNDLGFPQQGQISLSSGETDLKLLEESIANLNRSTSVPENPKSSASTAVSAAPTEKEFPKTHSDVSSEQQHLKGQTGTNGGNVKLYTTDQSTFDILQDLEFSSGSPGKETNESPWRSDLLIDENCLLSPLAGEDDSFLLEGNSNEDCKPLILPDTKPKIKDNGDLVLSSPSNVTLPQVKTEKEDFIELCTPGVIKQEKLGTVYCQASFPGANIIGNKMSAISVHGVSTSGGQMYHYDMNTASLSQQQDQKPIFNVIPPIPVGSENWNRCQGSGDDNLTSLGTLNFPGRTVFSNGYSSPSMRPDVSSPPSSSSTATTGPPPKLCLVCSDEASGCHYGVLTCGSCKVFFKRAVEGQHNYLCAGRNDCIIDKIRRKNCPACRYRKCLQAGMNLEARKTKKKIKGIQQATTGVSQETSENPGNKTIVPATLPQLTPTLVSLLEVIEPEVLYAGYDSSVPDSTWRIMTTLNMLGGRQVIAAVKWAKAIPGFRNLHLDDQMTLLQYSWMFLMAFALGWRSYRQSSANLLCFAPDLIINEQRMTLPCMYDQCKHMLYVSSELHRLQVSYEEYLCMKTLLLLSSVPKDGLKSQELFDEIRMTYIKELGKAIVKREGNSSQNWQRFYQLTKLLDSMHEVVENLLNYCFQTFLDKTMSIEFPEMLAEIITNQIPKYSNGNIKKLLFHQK
Rap guanine nucleotide exchange factor 3 (Homo sapiens), sequence (O95398 whole entry, looked up): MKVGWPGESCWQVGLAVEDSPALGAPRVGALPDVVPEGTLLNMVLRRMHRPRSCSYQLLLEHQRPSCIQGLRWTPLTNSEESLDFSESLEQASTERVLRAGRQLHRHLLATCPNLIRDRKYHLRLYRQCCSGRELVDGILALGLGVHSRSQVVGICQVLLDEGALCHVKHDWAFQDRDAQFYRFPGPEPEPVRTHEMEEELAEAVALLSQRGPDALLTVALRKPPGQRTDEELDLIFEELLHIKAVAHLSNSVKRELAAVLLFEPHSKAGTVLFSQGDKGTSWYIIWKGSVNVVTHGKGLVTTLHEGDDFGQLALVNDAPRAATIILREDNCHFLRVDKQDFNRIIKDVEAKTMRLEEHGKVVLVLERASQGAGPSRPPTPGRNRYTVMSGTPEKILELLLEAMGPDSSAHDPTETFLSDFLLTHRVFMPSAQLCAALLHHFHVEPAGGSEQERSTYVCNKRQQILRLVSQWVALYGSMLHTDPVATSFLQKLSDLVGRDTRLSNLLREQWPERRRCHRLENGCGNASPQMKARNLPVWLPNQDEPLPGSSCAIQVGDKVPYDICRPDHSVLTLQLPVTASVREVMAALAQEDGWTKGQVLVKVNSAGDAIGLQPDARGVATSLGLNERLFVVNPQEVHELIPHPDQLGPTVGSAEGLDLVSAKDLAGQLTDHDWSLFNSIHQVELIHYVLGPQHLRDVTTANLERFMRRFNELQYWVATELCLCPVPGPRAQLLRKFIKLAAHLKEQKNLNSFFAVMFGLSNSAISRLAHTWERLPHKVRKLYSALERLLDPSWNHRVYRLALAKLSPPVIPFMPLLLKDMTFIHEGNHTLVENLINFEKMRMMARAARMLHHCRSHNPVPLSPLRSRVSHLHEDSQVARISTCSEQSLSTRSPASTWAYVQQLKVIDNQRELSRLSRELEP
Cytochrome P450 1A2 (Homo sapiens), sequence (P05177 whole entry, looked up): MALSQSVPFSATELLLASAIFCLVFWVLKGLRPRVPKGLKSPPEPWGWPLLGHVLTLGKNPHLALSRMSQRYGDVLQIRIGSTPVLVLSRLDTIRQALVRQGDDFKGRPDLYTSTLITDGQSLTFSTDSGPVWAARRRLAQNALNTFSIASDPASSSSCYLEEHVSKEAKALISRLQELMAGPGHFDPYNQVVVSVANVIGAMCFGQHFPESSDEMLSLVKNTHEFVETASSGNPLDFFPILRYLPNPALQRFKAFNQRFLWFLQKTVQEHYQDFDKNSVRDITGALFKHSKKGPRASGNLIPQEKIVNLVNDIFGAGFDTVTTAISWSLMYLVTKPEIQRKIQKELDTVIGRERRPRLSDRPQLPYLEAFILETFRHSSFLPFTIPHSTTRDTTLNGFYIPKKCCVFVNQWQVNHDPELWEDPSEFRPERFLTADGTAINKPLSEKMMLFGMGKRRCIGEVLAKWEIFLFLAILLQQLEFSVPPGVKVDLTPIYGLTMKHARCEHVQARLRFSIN

COc1ccc2[nH]cc(CCNc3ncnc4ccc(-c5ccc6c(c5)OCO6)cc34)c2c1
-4.39%: max response [10, 21]
inactive: Potency [1] > 11.4 µM | activity change, negative = inhibition [3] -23.8% | activity, negative = inhibition [4] -24.8% | Potency [5] > 46 µM | Potency [6] | Potency [7] | Potency [9] | activity change, negative = inhibition [10] 2.76% | Potency [14] | Potency [15]
-5.39%: max response [10, 22]
active: Potency [2] 0.631 µM | Potency [8] 2 µM | Potency [11] 0.316 µM | Potency [12] 0.282 µM | Potency [13] 0.0708 µM

CC[C@@H]1Cn2c(c3nc(-c4ccccc4)nc-3n(C)c2=O)N1
inactive: Potency [8] | outcome [16]
active: Potency [9] 12.6 µM

O=[N+]([O-])c1cccc2c[nH]nc12
active: Potency [2] 2.51 µM
inactive: Potency [5] > 46 µM | Potency [6] | Potency [9] | outcome [16]

O=C(c1cnccn1)N1CCC2(CCCN(c3ccccn3)C2)CC1
inactive: activity change, negative = inhibition [17] -13% | Potency [2] | activity, negative = inhibition [4] 1.23% | Potency [5] > 46 µM | Potency [6] | Potency [7] | Potency [9] | outcome [16]

COc1ccc2[nH]cc(CCNc3ncnc4ccc(-c5ccccc5C#N)cc34)c2c1
-10.8%: max response [10, 22]
active: Potency [2] 3.98 µM | Potency [8] 2 µM
-13.6%: max response [10, 21]
inactive: Potency [1] > 11.4 µM | activity change, negative = inhibition [17] -21.6% | activity change, negative = inhibition [3] 29.2% | activity, negative = inhibition [4] -19.5% | Potency [18] > 46 µM | Potency [5] > 46 µM | Potency [6] | Potency [9] | Potency [19] | outcome [20] | activity change, negative = inhibition [10] 4.54% | Potency [15]

COc1ccc2[nH]cc(CCNc3nc(-c4ccc(C(=O)N(C)C)cc4)nc4ccccc34)c2c1
inactive: Potency [18] > 46 µM | Potency [5] > 46 µM | Potency [6] | Potency [7] | Potency [9] | Potency [19] | Potency [14] | outcome [16]
active: Potency [2] 15.8 µM | Potency [8] 2.51 µM

CC(=O)NC(C(=O)O)C(C)(C)SN=O (stereo unspecified)
6.33%: max response [10, 21]
inactive: activity change, negative = inhibition [10] 0.182%
9%: max response [10, 22]

NC(Cc1ccc(O)c(O)c1)C(=O)O (stereo unspecified)
4.16%: max response [10, 21]
inactive: Potency [8] | Potency [19] | activity change, negative = inhibition [10] 11.6% | Potency [15]
20.4%: max response [10, 22]

COc1cc(/C=C/C(=O)/C=C(O)/C=C/c2ccc(O)c(OC)c2)ccc1O
inactive: Potency [9] | outcome [16]
active: Potency [14] 12.6 µM and 31.6 µM
